Compounds without any hit were thinned out: in the full panel of roughly 83,000, 20% have a hit.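 Step 1: grow cells in 96-well plates. Step 2: add test compound at a single concentration. Step 3: incubate 48 h. Step 4: record percent growth.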 Unmarked numbers belong to inactive results. Calls of active or inactive are those of the source. How the source made its calls: active means growth percent below 10; inactive means the rest.

Some test systems named below: NCI-H23 lung; NCI-H322M lung; HOP-62 NSCLC; NCI-H460 lung; HOP-92 NSCLC; NCI-H522 lung; A549/ATCC NSCLC; 786-0 renal; COLO 205 colon; DU-145 prostate; K-562 leukemia; MALME-3M melanoma; MDA-MB-231 breast; RXF 393 renal; SF-268 CNS; SF-295 CNS; SF-539 CNS; UACC-257 melanoma; M14 melanoma; HCT-15 colon.
Experiment in all cases: NCI-60 one-dose screen, 48 h (100 = growth as untreated, 0 = no growth, -100 = all killed)
Holding throughout (conditions): 10 µM unless noted

`COc1ccc(Br)c(/C=C2\SC(=Nc3ccc(O)cc3)NC2=O)c1`: the growth in the assay on NCI-H23 lung was 92.1%; with NCI-H322M lung, 99.8%; in the assay with HOP-62 NSCLC it was 96.2%; in the assay with NCI-H460 lung, 102%; in the assay on HOP-92 NSCLC, 83.2%; with NCI-H522 lung it was 77.2%. The growth with A549/ATCC NSCLC was 87.2%; in the assay on 786-0 renal, 82.8%; in the assay on COLO 205 colon it was 102%; with DU-145 prostate it was 98.1%; in the assay with K-562 leukemia it was 84.4%; with MALME-3M melanoma, 89.6%. Moreover, the growth in the assay with MDA-MB-231 breast was 108%; in the assay with RXF 393 renal, 83.7%; in the assay with SF-268 CNS it was 74%; in the assay on SF-295 CNS it was 98.3%; with SF-539 CNS, 85.4%; with UACC-257 melanoma, 102%. Also, the growth in the assay with M14 melanoma is 97.8%; in the assay with HCT-15 colon, 79.3%.
With `O=C(Nc1ccc(Br)cc1F)c1cc(I)ccc1O`, the growth in the assay with NCI-H23 lung was 4.95% (active); in the assay on NCI-H322M lung, 2.64% (active); with HOP-62 NSCLC, 0.452% (active); in the assay with NCI-H460 lung, 6.01% (active); in the assay on HOP-92 NSCLC, -27.7% (active); in the assay with NCI-H522 lung, -30% (active). Besides, the growth is 4.34% (active) in the assay with A549/ATCC NSCLC; 2.92% (active) in the assay on 786-0 renal; 104% in the assay on COLO 205 colon; 17.2% in the assay with DU-145 prostate; 10.3% in the assay on K-562 leukemia; -20.4% (active) with MALME-3M melanoma. The growth is 32.3% with MDA-MB-231 breast; 1.53% (active) with RXF 393 renal; 12.7% in the assay on SF-268 CNS; 0.923% (active) with SF-295 CNS; 9.06% (active) in the assay on SF-539 CNS; -12.9% (active) in the assay with UACC-257 melanoma. The growth is 16.8% in the assay on M14 melanoma and 11.9% in the assay on HCT-15 colon.
As to `CCC1=C[C@]2(C3CC(=O)N(c4ccccc4)C3=O)CC(C(C)(C)C)C[C@@H]2[C@@H]2C(=O)N(c3ccccc3)C(=O)[C@H]12` (stereo not given in full), the growth in the assay with NCI-H23 lung is 95.2%; in the assay on NCI-H322M lung, 69.3%; in the assay on HOP-62 NSCLC, 82.1%; in the assay with NCI-H460 lung it was 93.3%; in the assay with HOP-92 NSCLC it was 84.5%; with NCI-H522 lung it was 57.3%. Besides, the growth in the assay with A549/ATCC NSCLC was 68.7%; in the assay with 786-0 renal it was 83.8%; in the assay with COLO 205 colon it was 93.3%; with DU-145 prostate, 92%; in the assay with K-562 leukemia, 83.7%; in the assay with MALME-3M melanoma it was 91.5%. The growth is 81.4% in the assay on MDA-MB-231 breast; 87.3% in the assay on RXF 393 renal; 78.5% in the assay on SF-268 CNS; 93.6% with SF-295 CNS; 95.3% in the assay with SF-539 CNS; 57.1% in the assay on UACC-257 melanoma. Further, the figures for the growth in the assay with M14 melanoma and with HCT-15 colon were 83.7% and 87.7%, respectively.
Turning to `CCOC(=O)c1c(C=O)nc2ccccc2c1/C=C/c1ccc(Cl)cc1`, the growth was 100% with NCI-H23 lung; 99.8% in the assay on NCI-H322M lung; 103% with HOP-62 NSCLC; 100% in the assay with NCI-H460 lung; 92.8% in the assay on HOP-92 NSCLC; 78.8% in the assay on NCI-H522 lung. Besides, the growth is 96.4% with A549/ATCC NSCLC; 106% in the assay on 786-0 renal; 119% in the assay with COLO 205 colon; 96.3% in the assay on DU-145 prostate; 61.7% in the assay with K-562 leukemia; 100% with MALME-3M melanoma. Further, the growth in the assay with MDA-MB-231 breast was 87.7%; in the assay with RXF 393 renal it was 99.5%; in the assay on SF-268 CNS, 91.2%; in the assay with SF-295 CNS, 101%; in the assay on SF-539 CNS, 90.9%; in the assay with UACC-257 melanoma, 105%. The results for the growth in the assay on M14 melanoma and in the assay on HCT-15 colon were 91.6% and 89.6%, respectively.
As for `CN=c1ccc2nc3ccc(N)cc3sc-2c1`, the growth with NCI-H23 lung was 13.3%; in the assay with NCI-H322M lung, 42%; in the assay with HOP-62 NSCLC, 29%; in the assay on NCI-H460 lung, 27.6%; with HOP-92 NSCLC it was 53.5%; in the assay with NCI-H522 lung, 10.5%. Further, the growth in the assay with A549/ATCC NSCLC was 9.37% (active); in the assay with 786-0 renal, 48.8%; in the assay with COLO 205 colon it was 1.63% (active); in the assay on DU-145 prostate, 75.3%; with K-562 leukemia, 20.7%; with MALME-3M melanoma it was -22.9% (active). Also, the growth is 7.68% (active) with MDA-MB-231 breast; 49.9% with RXF 393 renal; 16.1% in the assay with SF-268 CNS; -43.1% (active) with SF-295 CNS; 12% in the assay with SF-539 CNS; -19.3% (active) in the assay with UACC-257 melanoma. The growth with M14 melanoma was 9.39% (active); in the assay with HCT-15 colon, 30.3%.
Regarding `Cc1ccc2cc3c(N)c4c(C)ccc(C)c4nc3nc2c1`, the growth in the assay on NCI-H23 lung is 89.4%; in the assay on NCI-H322M lung, 72.4%; in the assay on HOP-62 NSCLC, 76.3%; with NCI-H460 lung, 53%; with HOP-92 NSCLC, 29.4%; with NCI-H522 lung it was -23.9% (active). Further, the growth is 45.1% in the assay with A549/ATCC NSCLC; 54.2% with 786-0 renal; -53.3% (active) in the assay on COLO 205 colon; 80.5% in the assay on DU-145 prostate; -18.6% (active) in the assay on K-562 leukemia; -77% (active) with MALME-3M melanoma. Also, the growth in the assay on MDA-MB-231 breast was 7.18% (active); in the assay with RXF 393 renal, 45.1%; in the assay with SF-268 CNS, 17.4%; in the assay on SF-295 CNS it was -45.8% (active); in the assay on SF-539 CNS, -68% (active); with UACC-257 melanoma it was -78.8% (active). Besides, the growth in the assay on M14 melanoma is -79.1% (active); in the assay on HCT-15 colon, 10.8%.
Consider `O=c1oc2ccc(Br)cc2c(=O)n1-c1ccc(F)cc1F`, for which the growth is 4.93% (active) with NCI-H23 lung; 7.55% (active) in the assay with NCI-H322M lung; 6.8% (active) in the assay on HOP-62 NSCLC; 5.91% (active) in the assay with NCI-H460 lung; -24.4% (active) in the assay on HOP-92 NSCLC; -6.16% (active) in the assay with NCI-H522 lung. In addition, the growth in the assay on A549/ATCC NSCLC is 6.77% (active); in the assay with 786-0 renal, 4.39% (active); with COLO 205 colon it was 85.5%; in the assay on DU-145 prostate it was 18%; in the assay on K-562 leukemia, 9.74% (active); in the assay with MALME-3M melanoma, -22.5% (active). In addition, the growth in the assay on MDA-MB-231 breast was 14.1%; in the assay with RXF 393 renal, 3.17% (active); in the assay on SF-268 CNS, 12.7%; with SF-295 CNS, -11.1% (active); in the assay on SF-539 CNS, 10.7%; with UACC-257 melanoma it was -8.2% (active). Besides, the growth in the assay with M14 melanoma is 12%; in the assay with HCT-15 colon, 13.6%.
As to `O=C(Nc1ccc(Cl)cc1F)c1cc(Br)ccc1O`, the growth with NCI-H23 lung is 4.02% (active); in the assay with NCI-H322M lung it was 7.3% (active); with HOP-62 NSCLC, 1.76% (active); with NCI-H460 lung it was 4.27% (active); with HOP-92 NSCLC, -12.8% (active); in the assay on NCI-H522 lung it was -12.9% (active). Further, the growth was 7.61% (active) in the assay with A549/ATCC NSCLC; 3.02% (active) with 786-0 renal; 51.5% in the assay with COLO 205 colon; 17.2% in the assay with DU-145 prostate; 8.83% (active) in the assay on K-562 leukemia; -16.9% (active) with MALME-3M melanoma. In addition, the growth was -26.1% (active) in the assay on MDA-MB-231 breast; 7.94% (active) in the assay with RXF 393 renal; 13.6% in the assay with SF-268 CNS; -48.3% (active) in the assay with SF-295 CNS; 7.34% (active) with SF-539 CNS; -15.8% (active) in the assay with UACC-257 melanoma. The growth was 8.91% (active) with M14 melanoma and 4.84% (active) in the assay with HCT-15 colon.
